# The whole screen tested about 310,000 compounds, of which about 14,000 (4.5%) showed an effect of 50% or more. Effects have a minus sign here. The sample holds strong results, similar compounds and a random draw of the others, so the mix is not that of the screen.
# Molecular target: human ether-à-go-go-related gene (hERG) potassium channel (human, UniProt Q12809)
# Test: primary screen, population patch clamp on CHO cells stably expressing hERG; higher = less effect of the substance
# 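Also: peak tail current of the secondary pulse compared with the same well before compound.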
# human ether-à-go-go-related gene (hERG) potassium channel, sequence (Q12809 whole entry, looked up): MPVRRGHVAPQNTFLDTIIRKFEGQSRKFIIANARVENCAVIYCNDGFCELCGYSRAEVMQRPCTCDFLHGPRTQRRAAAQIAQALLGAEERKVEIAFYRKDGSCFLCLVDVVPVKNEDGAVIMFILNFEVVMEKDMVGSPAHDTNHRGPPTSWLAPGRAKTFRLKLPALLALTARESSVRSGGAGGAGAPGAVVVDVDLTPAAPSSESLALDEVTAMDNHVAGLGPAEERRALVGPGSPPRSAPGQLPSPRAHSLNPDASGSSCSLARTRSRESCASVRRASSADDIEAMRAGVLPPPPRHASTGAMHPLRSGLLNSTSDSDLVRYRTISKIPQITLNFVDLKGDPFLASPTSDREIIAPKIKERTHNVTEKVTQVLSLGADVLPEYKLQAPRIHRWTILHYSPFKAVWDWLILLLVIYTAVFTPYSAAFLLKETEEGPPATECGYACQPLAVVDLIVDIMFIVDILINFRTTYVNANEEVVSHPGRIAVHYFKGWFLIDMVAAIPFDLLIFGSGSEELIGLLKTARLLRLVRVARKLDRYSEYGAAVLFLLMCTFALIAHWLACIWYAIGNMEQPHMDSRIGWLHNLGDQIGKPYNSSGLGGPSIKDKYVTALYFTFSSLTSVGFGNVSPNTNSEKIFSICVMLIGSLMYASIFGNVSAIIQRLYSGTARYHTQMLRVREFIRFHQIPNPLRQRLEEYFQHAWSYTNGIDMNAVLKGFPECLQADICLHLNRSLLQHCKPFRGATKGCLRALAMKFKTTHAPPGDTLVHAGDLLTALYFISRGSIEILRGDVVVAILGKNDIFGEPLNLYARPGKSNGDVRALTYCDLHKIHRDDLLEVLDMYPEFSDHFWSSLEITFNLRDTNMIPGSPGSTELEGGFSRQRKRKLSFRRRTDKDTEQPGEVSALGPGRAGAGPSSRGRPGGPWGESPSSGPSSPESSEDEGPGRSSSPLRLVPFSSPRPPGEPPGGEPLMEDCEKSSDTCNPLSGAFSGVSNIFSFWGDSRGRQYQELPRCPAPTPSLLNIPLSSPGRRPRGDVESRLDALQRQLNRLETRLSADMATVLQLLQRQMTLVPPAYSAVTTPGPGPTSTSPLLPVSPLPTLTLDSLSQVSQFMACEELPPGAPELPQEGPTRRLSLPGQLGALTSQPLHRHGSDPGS
row,SMILES,"hERG current change (%, negative = inhibition) at 10uM"
1,C=CCc1c(C)nc2c(-c3ccccc3)cnn2c1N1CCOCC1,12.3%
2,COC(=O)c1ccccc1NC(=S)N(Cc1ccc2c(c1)OCO2)Cc1cc2cc(OC)ccc2[nH]c1=O,8.29%
3,CCCCCCNC(=O)N[C@H](Cc1ccc(O)cc1)C(=O)NCCC[C@H]1CN2C(=NC[C@H]2CCC)N1CC1CCC1,9.27%
4,O=C(NN1C(=O)c2ccccc2NC1c1ccc([N+](=O)[O-])o1)c1ccccc1 (centres unmarked),-9.78%
5,COc1cccc(NC(=O)CN(C)C(=O)c2cc(S(=O)(=O)N3CCCCC3)ccc2Cl)c1,-34.7%
6,Cc1cc(C)c2cc(CN(CCO)C(=O)NC3CCCCC3)c(=O)[nH]c2c1,-3.62%
7,COc1ccc(NC(=O)C2CCN(S(=O)(=O)c3cccc4cccnc34)CC2)cc1OC,9.47%
8,CCn1nc(C)cc1C(=O)N1CCCC(C(=O)c2ccc(Oc3ccccc3)cc2)C1 (centres unmarked),-9.04%
9,CC1(C)Cc2cccc(OCC(=O)OCC(=O)c3ccccc3)c2O1,1.43%
10,Nc1ccc(S(=O)(=O)Nc2ccc(C(=O)c3ccccc3)cc2)cc1,-2.92%
11,COc1ccc(C(CNC(=O)c2[nH]c(C)c(C(C)=O)c2C)N2CCOCC2)cc1 (centres unmarked),-4.61%
12,CC(C)CNS(=O)(=O)c1ccc(OCC(=O)NCc2ccco2)cc1,-11.6%
13,CCCC1(c2ccccc2)NC(=O)N(CC(=O)Nc2cc(S(=O)(=O)N3CCOCC3)ccc2Cl)C1=O (centres unmarked),-22.6%
14,COc1ccc(C(=O)Nc2nc3ccccc3[nH]2)cc1S(=O)(=O)N1CCCC1,-52.8%
15,Cc1ccc(O)c(Nc2c3ccccc3nc3ccccc23)c1,-52.8%
16,C=CCn1c(SCC(=O)Nc2cccc(S(=O)(=O)N(C)c3ccccc3)c2)nnc1C1CC1,-69.8%
17,O=C(CN1CCN(C(=O)c2cccs2)CC1)Nc1ccc(Br)cc1,-71.8%
18,C/C(=N\NC(=O)c1cccc(S(=O)(=O)N2CCCC2)c1)c1ccco1,14.1%
19,COc1ccc(/C=N/NC(=O)CCCC(=O)NC2CCCCC2)cc1,5.06%
20,CCO[C@H]1OC(C(=O)NCc2nc3ccccc3[nH]2)=C[C@@H](c2cn(C(C)=O)c3ccccc23)[C@@H]1CCCO,-49.7%
21,COc1ccc(N2CCN(C(=O)CCCC3=NS(=O)(=O)c4ccccc4N3)CC2)cc1,-7.68%
22,Cn1c(=S)[nH]c2c(c1=O)C(C)(C)Cc1ccccc1-2,10.9%
23,CCOc1ccc(N(CC(=O)NCc2ccc(F)cc2)C(=O)c2ccco2)cc1,-54.6%
24,COc1ccc(CN2CCCC(N3CCc4ccccc4C3)C2)c(O)c1 (centres unmarked),-60.1%

row,SMILES,"hERG current change (%, negative = inhibition) at 10uM"
1,CC[C@H]1CN(C)C[C@@]2(C(=O)OC)Cc3c([nH]c4ccccc34)C(=O)C[C@@H]12,9.71%
2,N#C/C(=C\c1c(N2CCC(C(N)=O)CC2)nc2ccccn2c1=O)S(=O)(=O)c1ccc(Cl)cc1,-70.9%
3,CCOC(=O)Nc1ccc(C(=O)c2ccncc2)cc1,14.7%
4,CCC(C)N1CC23C=CC(O2)C(C(=O)OCc2ccccc2)C3C1=O (centres unmarked),5.54%
5,Cc1cccc(NC(=O)/C=C/c2ccc3c(c2)OCO3)n1,19.1%
6,CC(C)c1ccc(OCC(O)CN2CCN(c3ccccc3)CC2)cc1.Cl (centres unmarked),-47.3%
7,Cc1cc(C)cc(N(C(=O)c2ccco2)C(C(=O)NC2CCCC2)c2ccncc2)c1 (centres unmarked),9.94%
8,COCCNS(=O)(=O)c1cccc2cccnc12,11.6%
9,C/C(=N/NC(=O)CNC(=O)c1ccccc1)c1ccc(C)cc1,-41.5%
10,NC(=O)[C@H]1CC2(CC(c3cccc(NC(=O)COc4ccc(Cl)cc4)c3)=NO2)CN1C(=O)c1ccc(Cl)cc1 (some centres unmarked),-9.96%
11,O=[N+]([O-])c1ccc(C2=Nn3cnnc3SC2)cc1,-62.2%
12,O=C(Nc1nc(-c2cc(Cl)sc2Cl)cs1)c1ccc(Br)s1,-6.05%
13,CC1(C)N=C(/C=N/O)CN1O,11.7%
14,Nc1c(C(=O)NCCN2CCOCC2)c2nc3ccccc3nc2n1CCc1ccccc1F,-27.2%
15,CCN(CC(=O)Nc1ccc(OC)c(OC)c1)CC(=O)Nc1ccccc1C(F)(F)F,-0.147%
16,O=C(Nc1cccc(S(=O)(=O)N2CCCC2)c1)c1cccc(OC(F)F)c1,-56.4%
17,CCCC(=O)Nc1ccc(C(=O)O)cc1NC(=O)CCC,8.09%
18,CC1CCc2sc(C(=O)NCCCn3ccnc3)cc2C1 (centres unmarked),-1.07%
19,COc1ccccc1/C=N/NC(=O)c1ccc(CN2C(=O)c3cccc4cccc2c34)cc1,2.35%
20,CCOc1ccc(CN(C)CC(=O)NCc2ccccc2Cl)cc1,-89.1%
21,Br.CCc1nnc2n1N=C(c1cccc([N+](=O)[O-])c1)CS2,-32.1%
22,CCc1cccc(NC(=O)c2cccc3c2C(=O)N(CC2CCCO2)C3)c1 (centres unmarked),-72.2%
23,COc1cccc(-n2cc(C(=O)NCCCOC(C)C)c3ccccc3c2=O)c1,-6.95%
24,Cc1ccccc1NC(=S)NC(C)C(c1ccccc1)N1CCN(C)CC1 (centres unmarked),-12.5%

row,SMILES,"hERG current change (%, negative = inhibition) at 10uM"
1,COc1cc(OC)cc(C(=O)Nc2ncn[nH]2)c1,7.31%
2,Clc1ccc(CN2CCC(c3nc4ccc(Cl)cc4[nH]3)CC2)cc1,-80.7%
3,Cc1cc(C)cc(-n2c(SC(C)C(=O)NCc3ccc4c(c3)OCO4)nc3ccccc3c2=O)c1 (centres unmarked),11.3%
4,CCN1CCN(C(=S)c2ccc(O)cc2)CC1,11%
5,Cc1ccc(NC(=O)/C(=C\c2cccs2)NC(=O)c2ccccc2)cc1,-3.84%
6,CC1CC(C)CN(C(=O)CSCC(=O)O)C1 (centres unmarked),1.3%
7,COc1ccc(/C=C/CN2CCN(Cc3ccccc3)C(CCO)C2)cc1 (centres unmarked),-51.9%
8,CC(C(=O)OCC(=O)c1ccccc1)N1C(=O)C2C3CCC(C3)C2C1=O (centres unmarked),10.5%
9,Cl.OC(COCc1ccc2c(c1)OCO2)CN1CCN(Cc2ccccc2)CC1 (centres unmarked),-33.1%
10,COC(=O)c1cccc(C(=O)N2CCCC(C(=O)c3cc(F)ccc3F)C2)c1 (centres unmarked),-21%
11,CCN(CC)S(=O)(=O)c1ccc(N(C)Cc2cccnc2)nc1,-15.2%
12,CCOC(=O)C(NC(=O)CC)(Nc1ccc(S(=O)(=O)Nc2ncccn2)cc1)C(F)(F)F (centres unmarked),22.5%
13,CCN(CC)S(=O)(=O)c1ccc(OC)c(NC(=O)CSc2cc(Cl)ccc2Cl)c1,-2.76%
14,COc1cccc(OCC(O)CN2CCN(CCN3C(=O)c4cccc5cccc(c45)C3=O)CC2)c1.Cl (centres unmarked),-59.2%
15,CC1(C)Cc2c(C#N)c(NCCCO)nc(-c3ccccc3)c2CO1,-56%
16,Cc1ccccc1-c1ncc(CN2CCN(C3CCCC3)C(CCO)C2)cn1 (centres unmarked),-25.8%
17,Cc1nc2sc3c(c2c(=O)[nH]1)CCC3,12.1%
18,O=C(Nc1ccc(Cl)cc1)C1CCCN1C(=O)NCc1ccccc1 (centres unmarked),10.2%
19,C[C@@]12CCC=C[C@H]1[C@H](c1ccc(C(F)(F)F)cc1)N(Cc1ccccc1)C2=O,12.2%
20,COc1ccc(NS(=O)(=O)c2ccc(N3CCCC3)c(NC(=S)Nc3cccc(S(=O)(=O)N(C)C)c3)c2)cc1,18.1%
21,CC(=O)C1=C(c2ccccc2)NC(=O)NC1c1ccc(O)c(Cl)c1 (centres unmarked),17.6%
22,Cc1ccc2nc3c(cc(C(=O)NC4CCCC4)c(=N)n3CCCn3ccnc3)c(=O)n2c1,-58.6%
23,CC(=O)Nc1sc(C)c(C)c1C(=O)OCC(=O)Nc1ccccc1,5.91%
24,COc1cc(/C=C2\C(=O)NN(c3ccccc3)C2=O)cc([N+](=O)[O-])c1O,22%

row,SMILES,"hERG current change (%, negative = inhibition) at 10uM"
1,CC(/C=C/c1ccccc1)=N/NC(=O)c1cnccn1,2.83%
2,COCC(C)NC(=O)CCc1nnc(C2(c3ccc(Cl)cc3)CCC2)o1 (centres unmarked),5.14%
3,O=C(C#Cc1ccccc1)NCc1ccccc1F,-2.39%
4,COc1ccc(-c2cc(C(F)(F)F)nc(SCC(=O)NCCCN3CCOCC3)n2)cc1,-14%
5,CCOc1ccccc1CN1CCN(Cc2cccc3c2OCO3)CC1CCO (centres unmarked),-62.6%
6,CCCC(Oc1ccc(Br)cc1)c1nc2c3cc(OC)c(OC)cc3nc(=S)n2[nH]1 (centres unmarked),14.5%
7,Cc1nc2ccccc2c(=O)n1-c1cccc(O)c1,14.1%
8,O=C(Nc1ccc(N2CCOCC2)c(Cl)c1)c1ccc(F)cc1,-3.11%
9,CN1CCc2c(sc(NC(=O)c3ccc(C(=O)c4ccccc4)cc3)c2C(N)=O)C1.Cl,11.5%
10,O=C(COc1ncnc2ccccc12)Nc1cccc([N+](=O)[O-])c1,-2.61%
11,O=C(c1ccc(Cl)cc1)N1CCN(c2cc(=O)[nH]nc2-c2ccccc2)CC1,-58.3%
12,CC1Cc2ccccc2N1C(=O)CSc1nc2c(c(=O)n(C)c(=O)n2C)n1Cc1ccccc1 (centres unmarked),-33.7%
13,CC(OC(=O)C1=COCCO1)C(=O)NC1CCCCC1C (centres unmarked),12.7%
14,COc1ccc(CCNC(=O)c2nnn(CC(=O)Nc3ccc(C)cc3C)c2N)cc1OC,13.8%
15,COC(=O)NNC(=O)C1CCC(C)CC1 (centres unmarked),-27.2%
16,CCOC(=O)c1nnn(-c2nonc2N)c1CN(CC)CC,-7.44%
17,COc1cccc(OC)c1OCCN1CCN(C(c2ccccc2)c2ccccc2)CC1,-72.7%
18,Cc1ccc(Cn2cc(S(=O)(=O)c3ccc(C(C)C)cc3)c(=O)c3cc4c(cc32)OCO4)cc1,-8.58%
19,CC(C)(C)NCc1ccccc1OCc1cccs1.Cl,6.17%
20,Cc1[nH]n(-c2cccc(Cl)c2)c(=O)c1-c1ccccc1,17.1%
21,CCCCCCN=C(C)c1c(O)n(CCCC)c(=O)[nH]c1=O,-8.21%
22,Cc1ccc(C(=O)Nc2ccc(C)c(S(=O)(=O)Nc3ccccc3Cl)c2)s1,-6.43%
23,O=C(CN1C(=O)c2ccccc2C1=O)Nc1ccccc1,-0.118%
